{"source": "PubChem BioAssay AID449764", "about": "(Southern Research Specialized Biocontainment Screening …, 2010)", "note": "The campaign covered roughly 2,300 compounds. About 1,700 (74%) were called active. How the calls were made is not given here. So high a share suggests a set chosen from earlier hits. Some of the results follow. Entries with a potency or affinity are not part of this list.", "data": [{"test": "Confirmatory growth inhibition assay, Mycobacterium tuberculosis H37Rv, absence of glycerol (AID 449764);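 further: growth read after 7 days of incubation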", "details": "no glycerol; series mostly up to 100 µM", "values": [{"smiles": "CC(C)c1ccc2nc(N)sc2c1", "outcome": "inactive"}, {"smiles": "O=C(/C=C/c1ccc(Cl)cc1)N1CCN(c2ccc(Cl)cc2[N+](=O)[O-])CC1", "outcome": "inactive"}, {"smiles": "COC(=O)c1cc(NC(=O)c2c(F)c(F)c(F)c(F)c2F)cc(C(=O)OC)c1", "outcome": "inactive"}, {"smiles": "NC(=O)N1CCC2(CC1)NC(=O)N(c1ccccc1)N2", "outcome": "inactive"}, {"smiles": "O=C(/C=C/c1ccc(OCCCF)cc1)Nc1ccnc(-c2ccncc2)n1", "outcome": "inactive"}, {"smiles": "Cc1oc(C)c2c(=O)ccc3c(c12)OC(N)=C(C#N)C3c1ccccc1Cl", "note": "(centres undefined)", "outcome": "inactive"}, {"smiles": "Cc1nn(C(C)(C)C)c(NC(=O)c2ccc(Cl)cc2Cl)c1Br", "outcome": "inactive"}, {"smiles": "O=C(c1ccccc1)c1nn(-c2ccc(Cl)cc2)cc1C(=O)c1cc2ccccc2oc1=O", "outcome": "inactive"}, {"smiles": "Cc1ccc(F)cc1CNC(=O)c1cc(COc2ccc3ncccc3c2)on1", "outcome": "inactive"}, {"smiles": "CCN(CC)S(=O)(=O)c1cc(C(=O)Oc2cccc(-c3cnc4ccccc4n3)c2)ccc1Br", "outcome": "inactive"}, {"smiles": "Cc1cc(-n2c(C)cc(C(=O)COc3ccc4ccc(=O)oc4c3)c2C)no1", "outcome": "inactive"}, {"smiles": "COc1ccc(N/C=C(\\C2OC(=O)c3ccccc32)[N+](=O)[O-])cc1", "note": "(centres undefined)", "outcome": "inactive"}, {"smiles": "CC(C)c1nc2scc(-c3ccc(Cl)cc3)c2c(=O)n1N", "outcome": "inactive"}, {"smiles": "NN/C(=C\\[N+](=O)[O-])Nc1ccc(Cl)cc1", "outcome": "inactive"}, {"smiles": "C/C(CC(=O)Nc1ccc2c(c1)OCCO2)=N\\NC(=O)c1ccccc1F", "outcome": "inactive"}, {"smiles": "Cc1ccc2c(c1)Oc1ccc(NC(=O)CCl)cc1C(=O)N2", "outcome": "inactive"}, {"smiles": "CCCc1cc(=O)[nH]c(SCC(=O)N2CCCC2=O)n1", "outcome": "inactive"}, {"smiles": "O=C(Nc1ccc(-n2cccc2)cc1)C1CC1", "outcome": "inactive"}, {"smiles": "O=c1c2ccc(Cl)cc2nc(-c2ccc([N+](=O)[O-])cc2)n1O", "outcome": "inactive"}, {"smiles": "COc1ccc(N2CCN(Cc3cc4c(cc3O)CCC4)CC2)cc1", "outcome": "inactive"}, {"smiles": "C=CCn1c(N)cc(=O)nc1SC(CC)C(=O)Nc1ccc(C(C)=O)cc1", "note": "(centres undefined)", "outcome": "inactive"}, {"smiles": "C[C@H](O)[C@H](O)[C@H]1CNc2nc(N)[nH]c(=O)c2N1", "outcome": "inactive"}, {"smiles": "CCCCc1ccc(NC(=S)N2CCN(c3ncccn3)CC2)cc1", "outcome": "inactive"}, {"smiles": "C=C(C)C1CCC(C)=C1COC(=O)Nc1ccccc1", "note": "(centres undefined)", "outcome": "inactive"}, {"smiles": "COC(=O)Cc1ccc(NC(=O)c2ccc(Br)o2)cc1", "outcome": "inactive"}, {"smiles": "Cc1nc(SCC(=O)Nc2ccc(OCc3ccccc3)cc2)n[nH]1", "outcome": "inactive"}, {"smiles": "COc1ccc(-c2cc3n(n2)CCc2nc4ccccc4n2-3)cc1", "outcome": "inactive"}, {"smiles": "C/C(=C\\C(=O)c1ccccc1)Nc1ccc(Cl)c(Br)c1", "outcome": "inactive"}, {"smiles": "COc1ccc(/C(O)=C/Sc2nnc(Cc3ccccc3)o2)cc1", "outcome": "inactive"}, {"smiles": "CCn1c2ccccc2c2cc(NC(=O)CN(C)CC(=O)Nc3ccc(N4CCOCC4)cc3)ccc21", "outcome": "inactive"}, {"smiles": "C=CCc1cccc2cc(C(=O)OCC(=O)c3ccccc3)c(=O)oc12", "outcome": "inactive"}, {"smiles": "COc1cc(/C=C2\\C(=O)NN(c3ccc(C)cc3)C2=O)cc([N+](=O)[O-])c1O", "outcome": "inactive"}, {"smiles": "O=C1CCC(=O)N1CNc1ccc(Oc2ccccc2)cc1", "outcome": "inactive"}, {"smiles": "O=C(OCc1ccccc1)c1cccc(-c2nnn(Cc3ccccc3)n2)c1", "outcome": "inactive"}, {"smiles": "O=C(CSc1n[nH]c(-c2ccccc2)n1)Nc1ccc(Br)cn1", "outcome": "inactive"}, {"smiles": "CN1CCN2c3ccccc3Cc3ccccc3C2C1", "note": "(centres undefined)", "outcome": "inactive"}, {"smiles": "CC(C)(C)c1nc2sc3c(c2c(=O)o1)CCCC3", "outcome": "inactive"}, {"smiles": "O=c1c2c3c(sc2nc(N2CCNCC2)n1-c1cccc(Cl)c1)CCCCC3", "outcome": "inactive"}, {"smiles": "CCCCOC(=O)c1c(C)oc2ccc(NS(=O)(=O)c3ccc4c5c(cccc35)C(=O)N4)cc12", "outcome": "inactive"}, {"smiles": "COC(OC)c1ccnc(-c2ccc(OC(=O)c3cccs3)cc2)n1", "outcome": "inactive"}, {"smiles": "CCOc1ccc(OCc2ccc(C(=O)N/N=C(\\C)c3ccccn3)cc2)cc1", "outcome": "inactive"}, {"smiles": "C/C(=N\\NC(=O)CC(C)C)c1c(C(F)(F)F)[nH]n(-c2nc3ccccc3s2)c1=O", "outcome": "inactive"}, {"smiles": "Oc1cccc(-c2nc3ccccc3s2)c1", "outcome": "inactive"}, {"smiles": "Cc1ccc(NC(=O)CNCc2cccs2)cc1Br", "outcome": "inactive"}, {"smiles": "COC(=O)c1ccc(N/C(C)=C/C(=O)c2ccc(C)o2)cc1", "outcome": "inactive"}, {"smiles": "O=C(c1cccc([N+](=O)[O-])c1)N1CCN(c2ccc(N3CCOCC3)nn2)CC1", "outcome": "inactive"}, {"smiles": "S=c1[nH]c2ccc3ccccc3c2[nH]1", "outcome": "inactive"}, {"smiles": "Oc1ccccc1C=NC1=NN(c2cccc(C(F)(F)F)c2)CC1", "outcome": "inactive"}, {"smiles": "CCCCCCc1ccc(N2C[C@H](C)[C@@H](CC(=O)NCc3ccccc3)C2=O)cc1", "outcome": "inactive"}, {"smiles": "O=Cc1ccc(-c2ccc(Cl)cc2Cl)[nH]1", "outcome": "inactive"}, {"smiles": "O=C(Nc1ccc(-c2noc(CCc3ccccc3)n2)cc1)c1cccnc1", "outcome": "inactive"}, {"smiles": "CNC(=O)c1csc(-c2ccc(Cl)cc2)n1", "outcome": "inactive"}, {"smiles": "CN1C(=O)c2cccc3c(Br)ccc(c23)C1=O", "outcome": "inactive"}, {"smiles": "O=C(C1CC(=O)N(c2ccc3c(c2)OCCO3)C1)N1CCN(c2cccc(C(F)(F)F)c2)CC1", "note": "(centres undefined)", "outcome": "inactive"}, {"smiles": "CO/N=C\\CC(=O)Nc1ccc(Oc2ccccc2)cc1", "outcome": "inactive"}, {"smiles": "COc1ccc(-c2cc(C(=O)N(C)CC(=O)Nc3cccc(F)c3)c3ccccc3n2)cc1", "outcome": "inactive"}, {"smiles": "CCc1ccc(NC(=O)c2ccc(C3SCC(=O)N3CCc3ccccc3)cc2)cc1", "note": "(centres undefined)", "outcome": "inactive"}, {"smiles": "COc1cc(/C=N/N2CCOCC2)ccc1OCc1ccc(Cl)cc1", "outcome": "inactive"}, {"smiles": "CC(C)OC(=O)c1ccc(N)cc1", "outcome": "inactive"}, {"smiles": "CC(=O)Oc1ccc2occ(C(=O)c3cccs3)c2c1", "outcome": "inactive"}, {"smiles": "CCCC1CCC(C(=O)Nn2c(C)nc3ccccc3c2=O)CC1", "note": "(centres undefined)", "outcome": "inactive"}, {"smiles": "CCOC(=O)c1cc(CC)sc1NC(=O)c1cc(OCC)c(OCC)c(OCC)c1", "outcome": "inactive"}, {"smiles": "Nc1nc2ccccc2n1/N=C/c1ccc(Br)cc1", "outcome": "inactive"}, {"smiles": "CCOc1cc(C2NN=C(c3ccc(C)cc3)S2)ccc1O", "note": "(centres undefined)", "outcome": "inactive"}, {"smiles": "CC(=O)c1ccc(NC(=O)COC(=O)c2c3c(nc4ccccc24)/C(=C\\c2cccs2)CCC3)cc1", "outcome": "inactive"}, {"smiles": "CC(/C=C/C=C/c1ccccc1)=N\\NC(=O)c1cccnc1", "outcome": "inactive"}, {"smiles": "CCNc1nc(NCC)n2c(SC(C(=O)Nc3cc(C)ccc3C)c3ccccc3)nnc2n1", "note": "(centres undefined)", "outcome": "inactive"}, {"smiles": "Cc1ccc(-c2cn3cccnc3n2)cc1NC(=O)c1ccc(Br)o1", "outcome": "inactive"}, {"smiles": "Clc1nc2c(-c3ccccc3)nnn2c2ccccc12", "outcome": "inactive"}, {"smiles": "CCCCc1ccc(NC(=O)CSC2=NN3CCCC(=O)N=C3S2)cc1", "outcome": "inactive"}, {"smiles": "COc1ccccc1/C=C/C1=NC(=C\\C=C/c2ccccc2)/C(=O)O1", "outcome": "inactive"}, {"smiles": "Cc1ccc(-c2nnc(C)c(N3CCCC3)n2)cc1", "outcome": "inactive"}, {"smiles": "CC(OC(=O)CCN=C1NS(=O)(=O)c2ccccc21)C(=O)Nc1ccc(F)c(F)c1F", "note": "(centres undefined)", "outcome": "inactive"}, {"smiles": "COc1cc(NC(=O)c2ccc(C(C)(C)C)cc2)c(OC)cc1NC(=O)CN1CCCCC1", "outcome": "inactive"}, {"smiles": "Cc1sc2nc(CN(C(=O)NC3CCCCC3)C3CCCC3)[nH]c(=O)c2c1C", "outcome": "inactive"}, {"smiles": "Cc1cc(Nc2ccccc2)c2c([N+](=O)[O-])ccc(C)c2n1", "outcome": "inactive"}, {"smiles": "O=Cc1ccc2noc(-c3ccc(Cl)cc3)c2c1", "outcome": "inactive"}, {"smiles": "Cc1nn(-c2ccccn2)c2c1-c1nc(N3CCOCC3)ncc1CC2", "outcome": "inactive"}, {"smiles": "CC(C)N1C(=O)NC(=O)C2(Cc3cc([N+](=O)[O-])ccc3N(C)C2c2ccccc2)C1=O", "note": "(centres undefined)", "outcome": "inactive"}, {"smiles": "CN(C)c1nc(NCc2ccccc2)nc(N/N=C/c2ccc3c(c2)OCO3)n1", "outcome": "inactive"}, {"smiles": "CCCCn1c(N)c(N(CC(C)C)C(=O)c2oc3c(Cl)cccc3c2C)c(=O)[nH]c1=O", "outcome": "inactive"}, {"smiles": "OCCN(/C=N/c1nc(-c2ccc(Br)cc2)cs1)CCO", "outcome": "inactive"}, {"smiles": "CC(C)(C)n1c(O)c(C=Nc2ccc3c(c2)CCC3)c(=O)[nH]c1=O", "outcome": "inactive"}, {"smiles": "CCOC(=O)c1c(/N=C/N(C)C)sc(/C=N/Nc2ccccc2)c1-c1ccccc1Cl", "outcome": "inactive"}, {"smiles": "COCCn1c(-c2ccc(OC(F)(F)C(F)C(F)(F)F)cc2)nc2c1c(=O)[nH]c(=O)n2CC(C)C", "note": "(centres undefined)", "outcome": "inactive"}, {"smiles": "COc1ccccc1N1C(=O)NC(=O)/C(=C/c2ccc([N+](=O)[O-])s2)C1=O", "outcome": "inactive"}, {"smiles": "N#CCCn1cc(/C=C2\\NC(=S)N(c3ccccc3)C2=O)c(-c2ccc(-c3ccccc3)cc2)n1", "outcome": "inactive"}, {"smiles": "CN1/C(=N\\O)c2cccc3cccc1c23", "outcome": "inactive"}, {"smiles": "Cc1cc(OCc2nc3ccccc3s2)ccc1N", "outcome": "inactive"}, {"smiles": "Cc1cc(O)c(/C=N/Nc2cccc(Cl)c2)c(=O)o1", "outcome": "inactive"}, {"smiles": "COc1ccc(-c2c(-c3cc(OC)cc(OC)c3)n(C)c3ccc(-c4ccn[nH]4)cc23)cc1", "outcome": "inactive"}, {"smiles": "Nc1ccc(N=Nc2ccccc2)c(N)n1", "outcome": "inactive"}, {"smiles": "CCC(C)OC(=O)C(C)Oc1ccc(-c2ccccc2)cc1", "note": "(centres undefined)", "outcome": "inactive"}, {"smiles": "CC(=O)/C(=C\\Nc1ccc(OCc2ccccc2)cc1)c1ccccc1", "outcome": "inactive"}, {"smiles": "CC(=O)c1cccc(Nc2nc(-c3cccnc3)cs2)c1", "outcome": "inactive"}, {"smiles": "O=c1[nH][nH]c(-c2ccccc2O)c1C(C[N+](=O)[O-])c1cccc(Cl)c1", "note": "(centres undefined)", "outcome": "inactive"}, {"smiles": "COc1cc2[nH]c(Cl)c([N+](=O)[O-])c2cc1OC", "outcome": "inactive"}, {"smiles": "C#CCOC(=O)/C(=C/c1ccc(F)cc1)NC(C)=O", "outcome": "inactive"}, {"smiles": "CN1[C@@H]2CC[C@H]1CC(OC(=O)[C@H](CO)c1ccccc1)C2", "note": "(some centres undefined)", "outcome": "inactive"}, {"smiles": "CCOc1cc(/C=N\\NC(=O)Cn2nc([N+](=O)[O-])cc2C)ccc1OCc1cccc2ccccc12", "outcome": "inactive"}, {"smiles": "N#CC1=C(N)NC(SCC(=O)c2ccccc2)=C(C#N)C12CCCC2", "outcome": "inactive"}, {"smiles": "CCOc1ccc2nc(/N=C/c3nc(-c4ccccc4)oc3O)sc2c1", "outcome": "inactive"}, {"smiles": "COc1ccccc1/C=N/NC(=O)NC12CC3CC(CC(C3)C1)C2", "outcome": "inactive"}, {"smiles": "Nc1ccc(OCc2ccco2)cc1", "outcome": "inactive"}, {"smiles": "Nc1cnc(-c2ccccc2)nc1Cl", "outcome": "inactive"}, {"smiles": "Cc1ccc(-c2ccc(/C=N/c3ncn[nH]3)o2)cc1Cl", "outcome": "inactive"}, {"smiles": "COc1ccc(NC(=O)C(=O)NCC(c2ccco2)N2CCc3ccccc3C2)cc1", "note": "(centres undefined)", "outcome": "inactive"}, {"smiles": "COc1ccc(-c2nc(C#N)c(N3CCc4ccccc4C3)o2)cc1OC", "outcome": "inactive"}, {"smiles": "C=CCOc1ccc(/C=N/O)cc1Cl", "outcome": "inactive"}]}]}
